Here are results for five molecules from PubChem BioAssay (EPA / NIEHS).

Activity calls are given as the source filed them. The calls were made as follows: active = hit-call score of the fitted dose curve at least 0.9, where 1 is the maximum; inactive = score below 0.9.

Read-out in assay [1]: Urokinase-type plasminogen activator receptor (uPAR), PLAUR (gene 5329)
The assay is described as follows: BSK_CASM3C_uPAR: BioMAP Diversity Plus: CASM3C Assay for Urokinase-type plasminogen activator receptor (uPAR) Biomarker Activity (AID 2283054).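 Also: cell-surface uPAR protein level quantified by ELISA.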 The note with it: primary human coronary artery smooth muscle cells; actives raise or lower the signal.

Read-out in assay [2]: Vascular cell adhesion molecule 1 (VCAM1), VCAM1 (gene 7412)
Put plainly: BSK_CASM3C_VCAM1: BioMAP Diversity Plus: CASM3C Assay for Vascular cell adhesion molecule 1 (VCAM1) Biomarker Activity (AID 2283055).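 Also: VCAM-1 protein level quantified by ELISA on the cells.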 The note with it: primary human coronary artery smooth muscle cells; actives raise or lower the signal.

Read-out in assay [3]: Epidermal growth factor receptor (EGFR), EGFR (gene 1956)
The assay is described as follows: BSK_hDFCGF_EGFR: BioMAP Diversity Plus: hDFCGF Assay for Epidermal growth factor receptor (EGFR) Biomarker Activity (AID 2283057). The note with it: primary human foreskin fibroblasts; actives raise or lower the signal. In short, it runs like this:
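Dosing human primary skin fibroblasts, then measuring surface EGFR by ELISA at 24 h, gives the endpoint; gains and losses relative to DMSO were fitted in both directions.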

Assay [4] in a line: BSK_hDFCGF_Proliferation: Cell Proliferation Assessment in the BioMAP Diversity Plus: hDFCGF Assay (AID 2283059).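 Also: curves fitted for both rise and fall of signal versus DMSO baseline.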 The note with it: primary human foreskin fibroblasts. The procedure, abridged:
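Sub-confluent human foreskin fibroblast cultures receive test chemical […]. Relative cell number is quantified by sulforhodamine B staining (0.1%, after 10% TCA fixation) at 560 nm, with bidirectional fitting referenced to DMSO.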

Read-out in assay [5]: Macrophage colony-stimulating factor (MCSF), CSF1 (gene 1435)
Put plainly: BSK_hDFCGF_MCSF: BioMAP Diversity Plus: hDFCGF Assay for Macrophage colony-stimulating factor (MCSF) Biomarker Activity (AID 2283060). The note with it: primary human foreskin fibroblasts; actives raise or lower the signal. In short, it runs like this:
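Human foreskin primary fibroblasts were treated with test chemical for 24 h, and M-CSF was then measured by ELISA. Data were fitted bidirectionally against DMSO as the negative control and activity baseline.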

Assay [6] is described as follows: BSK_hDFCGF_SRB: Viability Assessment in the BioMAP Diversity Plus: hDFCGF Assay (AID 2283061).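 Also: cells exposed to compound for 24 h before the read.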 The note with it: primary human foreskin fibroblasts. The procedure, abridged:
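Human foreskin primary fibroblasts were treated with compound and assessed 24 h after dosing. Total protein was measured by sulforhodamine B staining (0.1% SRB after 10% TCA fixation, 560 nm read) as a cytotoxicity marker, with bidirectional fitting against DMSO baseline.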

Read-out in assay [7]: TIMP metallopeptidase inhibitor 1 (TIMP1), TIMP1 (gene 7076)
Put plainly: BSK_hDFCGF_TIMP1: BioMAP Diversity Plus: hDFCGF Assay for TIMP metallopeptidase inhibitor 1 (TIMP1) Biomarker Activity (AID 2283062). The note with it: primary human foreskin fibroblasts; actives raise or lower the signal. In short, it runs like this:
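Primary human foreskin fibroblasts in the hDFCGF system were dosed with compound for 24 h, then TIMP-1 was measured by ELISA. Activity was fitted bidirectionally relative to DMSO control; parallel SRB staining assessed cytotoxicity.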

Read-out in assay [8]: Monokine induced gamma interferon (MIG), CXCL9 (gene 4283)
Put plainly: BSK_hDFCGF_MIG: BioMAP Diversity Plus: hDFCGF Assay for Monokine induced gamma interferon (MIG) Biomarker Activity (AID 2283063). The note with it: primary human foreskin fibroblasts; actives raise or lower the signal. The procedure, abridged: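 ELISA read-out of MIG from primary human dermal fibroblasts 24 h post-dosing. Gain or loss of signal fitted bidirectionally, DMSO as baseline.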

Read-out in assay [9]: Matrix Metallopeptidase 1 (MMP1), MMP1 (gene 4312)
The assay is described as follows: BSK_hDFCGF_MMP1: BioMAP Diversity Plus: hDFCGF Assay for Matrix Metallopeptidase 1 (MMP1) Biomarker Activity (AID 2283064). Conditions: primary human foreskin fibroblasts; actives raise or lower the signal. The procedure, abridged: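 MMP1 levels quantified by ELISA 24 h after dosing human dermal fibroblast cultures, with parallel SRB total-protein staining for overt cytotoxicity. Data fitted in both directions against DMSO baseline.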

Read-out in assay [10]: Vascular cell adhesion molecule 1 (VCAM1), VCAM1 (gene 7412)
The assay is described as follows: BSK_hDFCGF_VCAM1: BioMAP Diversity Plus: hDFCGF Assay for Vascular cell adhesion molecule 1 (VCAM1) Biomarker Activity (AID 2283065).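 As to AC50: VCAM-1 protein level quantified by ELISA after 24 h chemical exposure.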 The note with it: primary human foreskin fibroblasts; actives raise or lower the signal. In short, it runs like this:
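Primary human foreskin fibroblasts (hDFCGF system) were dosed with chemical and VCAM-1 was measured by ELISA 24 h later. Bidirectional curve fitting used DMSO as negative control and activity baseline.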

Read-out in assay [11]: Plasminogen activator inhibitor-1 (PAI1), SERPINE1 (gene 5054)
Put plainly: BSK_hDFCGF_PAI1: BioMAP Diversity Plus: hDFCGF Assay for Plasminogen activator inhibitor-1 (PAI1) Biomarker Activity (AID 2283066). The note with it: primary human foreskin fibroblasts; actives raise or lower the signal. The procedure, abridged:
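Fibroblasts from human foreskin were treated with test chemical. After 24 h, PAI-1 was measured by ELISA. Activity was fitted in both directions relative to DMSO.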

Read-out in assay [12]: Intercellular Adhesion Molecule 1 (ICAM1), ICAM1 (gene 3383)
The assay is described as follows: BSK_KF3CT_ICAM1: BioMAP Diversity Plus: KF3CT Assay for Intercellular Adhesion Molecule 1 (ICAM1) Biomarker Activity (AID 2283067). The note with it: primary human keratinocytes with fibroblasts; actives raise or lower the signal. In short, it runs like this:
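Human keratinocyte plus foreskin fibroblast primary co-culture was exposed to chemical for 24 h. ICAM-1 was then quantified by ELISA, and the data were fit bidirectionally against DMSO as the negative control and baseline.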

Read-out in assay [13]: Interferon-gamma inducible Protein 10 (IP10), CXCL10 (gene 3627)
The assay is described as follows: BSK_KF3CT_IP10: BioMAP Diversity Plus: KF3CT Assay for Interferon-gamma inducible Protein 10 (IP10) Biomarker Activity (AID 2283068). Conditions: primary human keratinocytes with fibroblasts; actives raise or lower the signal. The procedure, abridged: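 ELISA read-out of IP-10 after 24 h chemical dosing of human skin primary co-culture (keratinocytes, foreskin fibroblasts). Gain or loss of signal relative to DMSO, bidirectional curve fit.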

Assay [14] can be described thus: BSK_KF3CT_SRB: Viability Assessment in the BioMAP Diversity Plus: KF3CT Assay (AID 2283069). The note with it: primary human keratinocytes with fibroblasts. In short, it runs like this: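 Cytotoxicity was gauged by SRB staining (0.1% SRB, 10% TCA fixation, 560 nm) of parallel cultures at 24 h. The cells were primary human skin keratinocytes co-cultured with fibroblasts, and activity was fitted in both directions against DMSO.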

Read-out in assay [15]: Interleukin-1 alpha (IL1a), IL1A (gene 3552)
The assay is described as follows: BSK_KF3CT_IL1a: BioMAP Diversity Plus: KF3CT Assay for Interleukin-1 alpha (IL1a) Biomarker Activity (AID 2283070). The note with it: primary human keratinocytes with fibroblasts; actives raise or lower the signal. In short, it runs like this:
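IL-1a was detected by ELISA 24 h after chemical treatment of a co-culture of human skin keratinocytes and foreskin fibroblasts. Gain or loss of signal was fitted against the DMSO baseline.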

Read-out in assay [16]: TIMP metallopeptidase inhibitor 2 (TIMP2), TIMP2 (gene 7077)
The assay is described as follows: BSK_KF3CT_TIMP2: BioMAP Diversity Plus: KF3CT Assay for TIMP metallopeptidase inhibitor 2 (TIMP2) Biomarker Activity (AID 2283071). The note with it: primary human keratinocytes with fibroblasts; actives raise or lower the signal. In short, it runs like this:
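Chemicals were dosed onto human skin primary co-cultures of keratinocytes and foreskin fibroblasts, and TIMP-2 was measured by ELISA after 24 hours. Activity in either direction was fitted relative to DMSO.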

Read-out in assay [17]: Transforming growth factor beta 1 (TGFb1), TGFB1 (gene 7040)
The assay is described as follows: BSK_KF3CT_TGFb1: BioMAP Diversity Plus: KF3CT Assay for Transforming growth factor beta 1 (TGFb1) Biomarker Activity (AID 2283072). The note with it: primary human keratinocytes with fibroblasts; actives raise or lower the signal. The procedure, abridged: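 KF3CT co-culture (keratinocytes + fibroblasts), 24 h exposure → TGF-b1 ELISA → bidirectional fit, DMSO = baseline. Parallel SRB total-protein staining (0.1% SRB, 10% TCA fixation, 560 nm) for cytotoxicity.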

Read-out in assay [18]: C-C motif chemokine 2 (Homo sapiens) (UniProt P13500)
The assay is described as follows: BSK_KF3CT_MCP1: BioMAP Diversity Plus: KF3CT Assay for Monocyte Chemoattractant Protein 1 (MCP1/CCL2) Biomarker Activity (AID 2283073). Conditions: primary human keratinocytes with fibroblasts; actives raise or lower the signal. In short, it runs like this:
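Human keratinocyte plus foreskin fibroblast primary co-culture exposed to chemical for 24 h. MCP-1 levels measured by ELISA. Bidirectional curve fitting relative to DMSO negative control as baseline.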

Read-out in assay [19]: Interleukin-8 (IL8), CXCL8 (gene 3576)
The assay is described as follows: BSK_hDFCGF_IL8: BioMAP Diversity Plus: hDFCGF Assay for Interleukin-8 (IL8) Biomarker Activity (AID 2283058). Conditions: primary human foreskin fibroblasts; actives raise or lower the signal. In short, it runs like this:
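hDFCGF human dermal fibroblasts; 24 h chemical exposure; IL-8 by ELISA; bidirectional curve fit vs DMSO baseline; gain or loss of signal scored.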

Broadly, the AC50 is the midpoint of the concentration-response curve, whichever way the signal moves. Turning to `COP(=S)(OC)Oc1ccc(S(=O)(=O)N(C)C)cc1`, the result in assay [1], in assay [2], in assay [3], in assay [5], in assay [6] and in [7] was inactive. The outcome in assay [8], in assay [9], in [10], in assay [11], in [12] and in assay [13] was inactive. The result in assay [14], in assay [15], in assay [16], in assay [17] and in assay [18] was inactive. The concentration at half-maximal activity (AC50) in [4] was 28.2 µM (active).
On to `COC(=O)Cc1ccccc1`, for which the result in assay [1], in [2], in assay [3], in assay [19], in assay [4] and in assay [5] was inactive. Besides, the outcome in assay [7], in [8], in assay [9], in assay [10], in assay [11] and in [12] was inactive. For the same molecule, the result in assay [13], in assay [14], in assay [15], in assay [16] and in assay [18] was inactive.
Take `CCOP(=S)(OCC)SCSP(=S)(OCC)OCC`: the result in assay [1], in [2], in assay [3], in assay [5], in assay [6] and in assay [7] was inactive. For the same molecule, the result in assay [8], in [9], in assay [10], in assay [11], in assay [12] and in assay [13] was inactive. Moreover, the outcome in assay [14], in [15], in [16], in assay [17] and in [18] was inactive. Further, in assay [4], the AC50 is 31.6 µM (active).
On to `CCC(C)(C)c1ccc(O)c(C(C)(C)CC)c1`, for which the AC50 in [1] is 31.4 µM (active); in assay [2], 12.2 µM (active); in [19] it was 10.4 µM (active); in assay [4] it was 9.6 µM (active); in assay [5] it was 8.2 µM (active); in [7], 8.53 µM (active). Also, the half-maximal activity concentration (AC50) in assay [8] is 8.09 µM (active); in assay [9], 10.7 µM (active); in [10] it was 9.33 µM (active); in assay [11], 7.87 µM (active); in assay [12], 11.7 µM (active); in assay [13] it was 9.69 µM (active). Further, the AC50 in assay [14] is 7.84 µM (active); in [15] it was 9.89 µM (active); in assay [16], 9.47 µM (active); in assay [17] it was 8.12 µM (active); in assay [18], 10.6 µM (active). The result in assay [3] was inactive.
For `NC(=O)O`, the outcome in [1], in assay [2], in assay [3], in [4], in assay [5] and in assay [7] was inactive. Besides, the result in [8], in assay [9], in assay [10], in assay [11], in assay [12] and in assay [13] was inactive. Besides, the result in assay [14], in assay [15], in assay [16], in assay [17] and in [18] was inactive.
